Compound activity from PubChem BioAssay.
PTAP TSG101 blk = blocks PTAP/TSG101 interaction to inhibit HIV-1 budding. 340,000 tested, under 10 active. Potency, µM (highest dose often 115 µM), for inactives: at the highest dose activity change, negative = inhibition, usual class: inhibitors. Fluorescence polarization, FITC-PTAP peptide / Tsg101 binding. Q99816; active = well fitted inhibition curve with a large enough effect in the main read-out, with a control signal flat, not every such curve was filed as active; inconclusive = small, poorly fitted or top-dose-only effect, or effect the other way, or a change in a side signal; inactive = no such curve, though single readings can be large or run the other way; note: % of control where 0% means no effect
Target sequence (Q99816 whole entry, looked up): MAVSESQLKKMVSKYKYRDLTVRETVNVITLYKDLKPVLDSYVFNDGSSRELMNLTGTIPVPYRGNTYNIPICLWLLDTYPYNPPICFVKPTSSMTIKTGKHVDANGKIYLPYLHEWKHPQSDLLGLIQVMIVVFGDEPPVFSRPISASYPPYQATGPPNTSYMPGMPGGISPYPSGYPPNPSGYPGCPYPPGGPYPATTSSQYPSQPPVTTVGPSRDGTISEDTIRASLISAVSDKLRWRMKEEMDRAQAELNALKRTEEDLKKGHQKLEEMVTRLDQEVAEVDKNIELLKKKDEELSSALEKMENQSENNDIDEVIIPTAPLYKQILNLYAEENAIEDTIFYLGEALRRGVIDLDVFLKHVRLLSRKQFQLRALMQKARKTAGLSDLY
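Compounds were pin-transferred onto Tsg101 binding domain (10 uM final) in HEPES pH 7.5 buffer, then FITC-PTAP peptide was added at 50 nM final. After 20 min at RT, polarization reported peptide displacement across a qHTS concentration series.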
KB-3-1 cytotox = KB-3-1 parental cell cytotoxicity; AID 1347075; KB-3-1 viability, CellTiter-Glo ATP luminescence, 72 h; Potency, µM (highest dose often 46.1 µM), most hits filed as cytotoxic; 400,000 compounds, 1.4% hits; note: % is set by controls: 0 for no effect and ±100 for the full control effect; nearly all actives have a fitted effect of over 60% in size
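Here the drug-naive KB-3-1 line serves as comparator for MDR sub-line selectivity; cells received compound titrations, 72 h at 37 °C, then CellTiter-Glo readout.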
KB-V1 cytotox = kills drug-selected multidrug resistant KB-V1 cells. KB-V1 MDR cells viability, CellTiter-Glo, 72 h. Potency, µM (highest dose often 46.1 µM), most hits filed as cytotoxic. 400,000 compounds, 3.4% hits. AID 1347076; note: % is set by controls: 0 for no effect and ±100 for the full control effect; nearly all actives have a fitted effect of over 60% in size
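Cells of the MDR subline KB-V1 are plated, dosed with compound at multiple concentrations, and incubated 72 h at 37 degrees C; CellTiter-Glo is then added and luminescence read after 10 min.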
RGS4 inh = blocks human RGS4-accelerated GTP hydrolysis. Transcreener GDP fluorescence polarization, RGS4-accelerated GTP hydrolysis. P49798. 390,000 compounds, 0.039% hits. Potency, µM (series often up to 114 µM), without a hit: top-dose activity change, negative = inhibition, actives largely listed as inhibitors. AID 504845; note: % is set by controls: 0 for no effect and ±100 for the full control effect; nearly all actives have a fitted effect of over 75% in size
Target sequence (P49798 whole entry, looked up): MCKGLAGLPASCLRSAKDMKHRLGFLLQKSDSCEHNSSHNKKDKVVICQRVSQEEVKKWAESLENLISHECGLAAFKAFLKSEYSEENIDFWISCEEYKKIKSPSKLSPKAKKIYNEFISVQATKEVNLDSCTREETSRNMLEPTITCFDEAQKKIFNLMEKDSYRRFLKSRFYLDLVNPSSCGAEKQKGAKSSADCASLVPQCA
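MLSMR compounds (23 nl, pin-transferred) preincubated 10 min at room temperature with a 500nM (2x) first reagent, then RGS4 at 900nM (2x) plus Transcreener GDP mix added; fluorescence polarization (620/688 nm) read before and after 90 min at 30 °C.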
MCF10A rereplic = inducers of DNA re-replication in MCF 10A breast cells; MCF 10A DNA re-replication, Hoechst nuclear intensity, 48 h; 350,000 compounds, 2.9% hits; Potency, µM (highest dose often 46.1 µM), for inactives: at the top dose activity, positive = re-replication, actives largely listed as activators; note: % of control where 0% means no effect; nearly all actives have a fitted effect of over 50% in size
SW480 rereplic = inducers of DNA re-replication in SW480 colon cancer cells | 340,000 compounds, 1.8% hits | AID 624297 | Potency, µM (series often up to 46.1 µM), for inactives: at the highest dose re-replication activation, actives largely listed as activators | SW480 DNA re-replication, Hoechst DNA content imaging, 48 h; note: % of control where 0% means no effect; nearly all actives have a fitted effect of over 55% in size
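SW480 cells exposed to compounds for 48 hr at 37 C, 5% CO2, then Hoechst-stained 40 min. Nuclear DNA content imaged by fluorescence scanning (405 nm excitation, 500-530 nm emission); re-replication scored as increased high-intensity nuclei.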
Active calls of the source: *; i = inactive; u = inconclusive; x = no result shown. Rows were chosen to be rich in hits. Some 6.6% of all compounds tested hit in one or more screens of this group. Unless noted, calls come from the whole dose curve; as a rule, active = well fitted curve in the direction sought with a large enough effect; inconclusive = small, poorly fitted or top-dose-only effect, or another doubt; inactive = no such curve, though single readings can be large; an effect the other way counts as inactive or inconclusive. Potency is the fitted concentration of half-maximal effect.

SMILES	PTAP TSG101 blk	KB-3-1 cytotox	KB-V1 cytotox	RGS4 inh	MCF10A rereplic	SW480 rereplic
O=C1/C(=C/c2cccc([N+](=O)[O-])c2)CCc2ccccc21	0.4%	u	16.4µM*	-26.5%	u	u
CC(C)NC1=C(Cl)C(=O)c2ccccc2C1=O	-3.2%	u	i	-2.6%	u	13µM*
Cc1ccc(-n2c(C)cc(/C=N/NC(=O)Cn3c4ccccc4c(=O)c4ccccc43)c2C)cc1	1.1%	i	i	-36.0%	14.6µM*	11.6µM*
CC(=O)N1CCc2c(sc3c2c(=O)n(-c2ccccc2)c(=O)n3CC(=O)c2ccc(F)cc2)C1	x	i	i	-2.0%	x	x
Cc1cc(C(=O)N2CCCC(N3CCN(c4cccc(C(F)(F)F)c4)CC3)C2)c(C)o1 (configuration not stated)	-5.0%	i	i	-19.9%	u	18.4µM*
CCOC(=O)c1[nH]c(C=O)c(C(=O)OCC)c1C	0.1%	i	u	-12.7%	11.6µM*	5.8µM*
COc1ccc(OC)c(Nc2ncnc3c2cnn3-c2cccc(Cl)c2)c1	x	u	u	22.8%	x	x
Cc1cc(OCC(O)CNC(C)c2ccccc2)ccc1C(C)C (configuration not stated)	2.0%	u	16.4µM*	-15.6%	u	u
Cc1nc(-c2ccc(Cl)cc2)sc1C1(C)CC(c2ccc(F)cc2)=NO1 (configuration not stated)	0.9%	i	i	-27.1%	10.3µM*	-3.1%
CCc1ccc(-n2nc(C)c3c(C)cc(=O)n(CC(=O)Nc4ccc(C(C)=O)cc4)c32)cc1	x	i	i	-22.5%	x	x
O=c1cc(O)c2sc(Nc3ccc(F)c(Cl)c3)nc2[nH]1	-2.2%	20.6µM*	i	u	18.0%	0.5%
COc1ccc(C(=O)Nc2ccc(C(=O)c3ccccc3)cc2)cc1	-1.1%	i	u	12.9%	25.3%	-60.3%
O=C(N/N=C/c1ccccc1)c1ccc2c(c1)OCO2	-5.8%	i	i	13.7%	-5.4%	-8.7%
O=C(c1cc(C2CC2)nn1-c1ccccc1)N1CCN(c2ncc(C(F)(F)F)cc2Cl)CC1	-6.3%	i	16.4µM*	-19.4%	13µM*	-2.5%
COc1cc(SC)ccc1C(=O)NCCOc1ccc(Cl)cc1	-4.4%	i	20.6µM*	1.0%	22.2%	-3.7%
CCCCn1c(=O)[nH]c(=O)c2c1nc(-c1ccccc1F)n2Cc1ccccc1OC	-2.6%	u	u	-23.1%	18.6%	6.5%
Cc1ccc(NC(=O)c2nc(C)n(-c3ccc([N+](=O)[O-])cc3)n2)cc1	-8.3%	i	11.6µM*	-17.7%	0.7%	-3.3%
Cc1ccc(-c2noc(-c3ccc(NC4CCCC4)c([N+](=O)[O-])c3)n2)cc1	x	i	i	15.0%	x	x
CCCCN(CC)CCCNC(=O)c1cc2c(=O)n(CC)c3ccccc3c2s1	0.9%	u	i	21.0%	u	u
Cc1c(CC(=O)N2CCN(C(=O)C3COc4ccccc4O3)CC2)c(=O)oc2cc(O)c(Cl)cc12 (configuration not stated)	0.2%	i	u	2.9%	19.4%	u
OC(CNC1CCCC1)COc1ccc(-c2ccccc2)cc1 (configuration not stated)	-0.1%	20.6µM*	u	21.2%	u	u
O=C(Nc1ccccc1)N1CCc2c([nH]c3ccccc23)C1C(F)(F)F (configuration not stated)	-0.8%	i	u	15.2%	u	u
Cc1cc(Sc2ncnc(N)c2[N+](=O)[O-])ncn1	-1.5%	4.61µM*	u	-25.6%	2.91µM*	u
O=C(NCc1ccc(Cl)cc1)C(=O)NCC(c1cccnc1)N1CCN(c2ccccc2)CC1 (configuration not stated)	x	u	i	14.4%	x	x
CCCS(=O)(=O)c1c(S(=O)(=O)CCC)c2cc(-c3ccncc3)ccn2c1C(=O)OC	0.1%	i	i	-8.4%	23.1µM*	18.4µM*
SMILES	PTAP TSG101 blk	KB-3-1 cytotox	KB-V1 cytotox	RGS4 inh	MCF10A rereplic	SW480 rereplic
CC(C)Cn1c(SCC(=O)N2CCCc3ccccc32)nc2ccccc2c1=O	7.8%	i	u	-0.1%	20.6µM*	u
CSc1nc(N(C)NC(=O)c2ccc(Cl)cc2)c2ccccc2n1	-4.1%	0.581µM*	2.91µM*	0.5%	u	0.581µM*
CCn1c(C(=O)NC(C)c2ccc3c(c2)OCCO3)cc2sccc21 (configuration not stated)	2.5%	i	i	-16.5%	17.8%	4.6%
COc1cccc(Cn2c(=O)n(-c3ccc(C)c(F)c3)c(=O)c3sc4ccccc4c32)c1	x	i	i	-28.6%	x	x
COc1ccc(C2C(=O)N(C3CCC(C)CC3)CC(=O)N2CCC2=CCCCC2)cc1OC (configuration not stated)	x	x	x	-24.1%	x	x
COC(=O)c1ccc(Cn2cc(/C=C\[N+](=O)[O-])c3ccccc32)o1	-8.5%	u	i	-45.4%	u	u
COc1ccc(S(=O)(=O)/N=C2/NC(=O)/C(=C/c3ccco3)S2)cc1	-7.6%	i	i	u	-1.3%	10.2%
N#Cc1ccc(C(=O)Nc2ccccc2-c2nc3ccccc3s2)c(F)c1	x	i	i	8.7%	x	x
O=C(Nc1ccc(Cl)c(Cl)c1)Nc1nccs1	-2.1%	4.61µM*	4.11µM*	-10.5%	13µM*	2.31µM*
O=C(O)COc1ccc(CCNS(=O)(=O)c2ccccc2)s1	x	x	x	x	-1.0%	-3.6%
COc1ccc(C)cc1NC(=O)C(NCC1CCCO1)c1ccccc1 (configuration not stated)	-5.6%	i	16.4µM*	22.6%	u	28.4%
COc1cc(/C=C/C(=O)c2ccc(NS(=O)(=O)c3ccc(C)cc3)cc2)ccc1OC(F)F	-0.2%	i	u	-15.8%	23.1µM*	u
CCCSc1nnc2c(n1)OC(c1sccc1C)Nc1ccccc1-2 (configuration not stated)	x	x	x	-25.3%	x	x
O=C(NCCc1csc2nc(-c3cccc(F)c3)nn12)c1ccc(Br)o1	x	i	i	-6.0%	x	x
CCN1CC=C2C(C1)C(c1ccc(Cl)s1)C(C#N)=C(N)C2(C#N)C#N (configuration not stated)	-16.4%	i	14.6µM*	-49.7%	4.0%	-2.0%
CCCS(=O)(=O)N1CCCC(c2nc(-c3cccc(OC)c3)no2)C1 (configuration not stated)	x	i	11.6µM*	17.3%	-2.9%	2.4%
O=C(CSc1nnc(-c2cccnc2)n1Cc1ccco1)N1c2ccccc2Sc2ccccc21	-10.2%	i	6.51µM*	-21.7%	8.9%	-6.8%
CCOC(=O)C1=C(CN2CCN(c3ccccc3F)CC2)NC(=O)NC1c1ccc(OC)cc1 (configuration not stated)	x	x	x	-5.8%	x	x
